From the supplement of paper PMC11732987, “Enantioselective OTUD7B fragment discovery through chemoproteomics screening and high-throughput optimisation” (Communications Chemistry, 2025)

Tests used:
Experiment in all cases: log2 ratio of Biotin-Ahx-Ub-VS probe labelling (fragment/DMSO); higher = less target engagement (more negative = stronger competition), active = hit call of the paper (q ≤ 0.05, log2 ratio ≤ -1)
Details in all cases: compound concentration: 200 uM; treatment time: 3 h
[1] = target: USP34 (UniProt Q70CQ2)
Chain of USP34 (Q70CQ2 whole entry, the tested form may be a part): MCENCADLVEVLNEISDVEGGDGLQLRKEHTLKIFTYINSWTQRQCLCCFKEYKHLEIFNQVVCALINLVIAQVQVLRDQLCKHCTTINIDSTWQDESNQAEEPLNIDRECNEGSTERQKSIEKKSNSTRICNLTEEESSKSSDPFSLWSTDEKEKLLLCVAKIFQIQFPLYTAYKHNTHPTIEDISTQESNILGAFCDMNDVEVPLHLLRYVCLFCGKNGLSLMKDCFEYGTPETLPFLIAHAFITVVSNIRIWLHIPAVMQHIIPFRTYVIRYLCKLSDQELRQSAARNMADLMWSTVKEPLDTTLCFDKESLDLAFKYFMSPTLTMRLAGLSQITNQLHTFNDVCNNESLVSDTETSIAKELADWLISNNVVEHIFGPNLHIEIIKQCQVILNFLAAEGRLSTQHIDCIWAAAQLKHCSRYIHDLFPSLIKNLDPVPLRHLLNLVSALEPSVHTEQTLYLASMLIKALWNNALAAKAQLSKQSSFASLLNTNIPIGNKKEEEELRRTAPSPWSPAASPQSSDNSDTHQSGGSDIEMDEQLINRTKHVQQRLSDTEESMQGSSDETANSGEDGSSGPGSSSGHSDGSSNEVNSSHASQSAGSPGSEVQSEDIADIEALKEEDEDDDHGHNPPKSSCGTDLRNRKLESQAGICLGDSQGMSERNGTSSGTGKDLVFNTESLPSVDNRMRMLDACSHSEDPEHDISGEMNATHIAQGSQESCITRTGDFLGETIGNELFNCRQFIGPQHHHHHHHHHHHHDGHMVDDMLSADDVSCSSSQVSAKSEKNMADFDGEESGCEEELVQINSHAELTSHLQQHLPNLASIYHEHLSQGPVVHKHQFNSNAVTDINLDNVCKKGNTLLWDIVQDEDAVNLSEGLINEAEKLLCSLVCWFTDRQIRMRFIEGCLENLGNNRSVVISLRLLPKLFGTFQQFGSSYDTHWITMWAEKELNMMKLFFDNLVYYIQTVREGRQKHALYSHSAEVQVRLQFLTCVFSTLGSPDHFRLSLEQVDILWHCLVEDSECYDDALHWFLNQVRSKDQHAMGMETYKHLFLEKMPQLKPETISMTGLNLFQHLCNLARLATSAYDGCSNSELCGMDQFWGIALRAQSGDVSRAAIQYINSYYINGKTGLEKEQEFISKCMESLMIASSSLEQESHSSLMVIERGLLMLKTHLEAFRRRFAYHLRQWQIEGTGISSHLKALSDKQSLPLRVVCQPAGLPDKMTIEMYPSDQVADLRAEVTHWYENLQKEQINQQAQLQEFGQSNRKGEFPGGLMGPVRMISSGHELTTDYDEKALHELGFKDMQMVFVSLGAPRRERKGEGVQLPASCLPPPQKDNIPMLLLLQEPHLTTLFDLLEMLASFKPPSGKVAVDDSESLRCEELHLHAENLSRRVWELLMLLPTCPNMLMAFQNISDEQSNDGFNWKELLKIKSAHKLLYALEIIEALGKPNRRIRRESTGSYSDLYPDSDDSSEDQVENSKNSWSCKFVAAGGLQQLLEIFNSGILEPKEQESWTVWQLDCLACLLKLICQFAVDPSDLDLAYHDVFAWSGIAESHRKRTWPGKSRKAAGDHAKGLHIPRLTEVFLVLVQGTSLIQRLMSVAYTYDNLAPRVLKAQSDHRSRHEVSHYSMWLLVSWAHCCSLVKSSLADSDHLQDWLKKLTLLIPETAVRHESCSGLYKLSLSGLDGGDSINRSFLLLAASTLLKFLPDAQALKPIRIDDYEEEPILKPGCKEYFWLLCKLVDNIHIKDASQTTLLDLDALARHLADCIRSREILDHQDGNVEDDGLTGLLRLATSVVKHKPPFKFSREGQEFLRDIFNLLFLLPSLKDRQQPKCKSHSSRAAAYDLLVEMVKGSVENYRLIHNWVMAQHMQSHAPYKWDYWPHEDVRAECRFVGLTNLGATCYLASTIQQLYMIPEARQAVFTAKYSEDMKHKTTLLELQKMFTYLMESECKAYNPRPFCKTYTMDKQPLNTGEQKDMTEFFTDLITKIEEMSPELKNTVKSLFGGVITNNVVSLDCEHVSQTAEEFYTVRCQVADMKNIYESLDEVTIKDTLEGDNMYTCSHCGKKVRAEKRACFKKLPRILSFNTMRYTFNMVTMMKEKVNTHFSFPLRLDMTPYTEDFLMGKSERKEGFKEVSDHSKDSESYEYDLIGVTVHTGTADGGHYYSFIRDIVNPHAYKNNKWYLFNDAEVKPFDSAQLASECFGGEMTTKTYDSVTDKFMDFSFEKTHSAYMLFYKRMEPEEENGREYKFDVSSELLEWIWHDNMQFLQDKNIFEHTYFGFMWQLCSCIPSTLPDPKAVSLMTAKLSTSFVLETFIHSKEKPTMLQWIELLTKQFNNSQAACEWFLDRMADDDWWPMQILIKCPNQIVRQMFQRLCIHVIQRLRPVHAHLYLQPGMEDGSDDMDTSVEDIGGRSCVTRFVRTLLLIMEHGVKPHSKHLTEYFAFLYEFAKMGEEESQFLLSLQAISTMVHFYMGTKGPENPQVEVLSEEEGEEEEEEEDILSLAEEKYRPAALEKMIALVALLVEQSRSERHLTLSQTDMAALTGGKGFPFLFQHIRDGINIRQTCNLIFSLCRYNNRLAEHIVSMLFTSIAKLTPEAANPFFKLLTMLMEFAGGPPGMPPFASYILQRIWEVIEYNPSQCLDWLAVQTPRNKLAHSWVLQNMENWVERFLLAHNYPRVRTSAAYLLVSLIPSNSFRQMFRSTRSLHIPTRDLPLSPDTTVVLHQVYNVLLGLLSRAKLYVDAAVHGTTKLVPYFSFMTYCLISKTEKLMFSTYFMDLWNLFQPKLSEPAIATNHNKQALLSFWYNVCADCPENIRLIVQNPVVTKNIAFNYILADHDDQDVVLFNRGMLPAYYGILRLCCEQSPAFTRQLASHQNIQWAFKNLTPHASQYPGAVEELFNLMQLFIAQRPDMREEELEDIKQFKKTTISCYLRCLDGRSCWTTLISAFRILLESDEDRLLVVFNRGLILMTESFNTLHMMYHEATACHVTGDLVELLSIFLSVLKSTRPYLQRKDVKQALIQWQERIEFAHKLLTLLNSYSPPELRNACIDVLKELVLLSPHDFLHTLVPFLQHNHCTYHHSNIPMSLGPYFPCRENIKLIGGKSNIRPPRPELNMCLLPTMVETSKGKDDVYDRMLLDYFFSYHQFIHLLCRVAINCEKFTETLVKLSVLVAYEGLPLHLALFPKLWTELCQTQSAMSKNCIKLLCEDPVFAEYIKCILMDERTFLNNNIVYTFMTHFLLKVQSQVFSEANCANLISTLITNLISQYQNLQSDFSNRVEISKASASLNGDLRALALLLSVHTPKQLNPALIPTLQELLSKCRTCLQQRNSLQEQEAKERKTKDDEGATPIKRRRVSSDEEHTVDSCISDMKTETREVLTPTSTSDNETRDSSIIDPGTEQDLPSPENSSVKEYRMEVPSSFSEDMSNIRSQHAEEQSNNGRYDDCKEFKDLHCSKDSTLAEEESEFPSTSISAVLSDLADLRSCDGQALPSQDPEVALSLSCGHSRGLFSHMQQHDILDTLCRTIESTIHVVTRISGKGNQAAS
Procedure, shortened: (§1)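 HEK293T lysate, 495 µg per sample in Tris/CHAPS/IGEPAL buffer with protease inhibitors, was treated in triplicate with fragment at 200 µM or vehicle for 3 h and then with Biotin-Ahx-Ub-VS at 0.5 µM final for 1 h. Labelled DUBs were NeutrAvidin-enriched, digested with LysC and trypsin, and run by diaPASEF LC-MS/MS. Spectronaut label-free quantities were global-median-normalised, and values are average log2 fragment/vehicle ratios by unpaired t-test on proteins with ≥2 unique peptides.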

[2] = target: T1, USP36 (UniProt Q9P275)
T1 sequence (whole entry): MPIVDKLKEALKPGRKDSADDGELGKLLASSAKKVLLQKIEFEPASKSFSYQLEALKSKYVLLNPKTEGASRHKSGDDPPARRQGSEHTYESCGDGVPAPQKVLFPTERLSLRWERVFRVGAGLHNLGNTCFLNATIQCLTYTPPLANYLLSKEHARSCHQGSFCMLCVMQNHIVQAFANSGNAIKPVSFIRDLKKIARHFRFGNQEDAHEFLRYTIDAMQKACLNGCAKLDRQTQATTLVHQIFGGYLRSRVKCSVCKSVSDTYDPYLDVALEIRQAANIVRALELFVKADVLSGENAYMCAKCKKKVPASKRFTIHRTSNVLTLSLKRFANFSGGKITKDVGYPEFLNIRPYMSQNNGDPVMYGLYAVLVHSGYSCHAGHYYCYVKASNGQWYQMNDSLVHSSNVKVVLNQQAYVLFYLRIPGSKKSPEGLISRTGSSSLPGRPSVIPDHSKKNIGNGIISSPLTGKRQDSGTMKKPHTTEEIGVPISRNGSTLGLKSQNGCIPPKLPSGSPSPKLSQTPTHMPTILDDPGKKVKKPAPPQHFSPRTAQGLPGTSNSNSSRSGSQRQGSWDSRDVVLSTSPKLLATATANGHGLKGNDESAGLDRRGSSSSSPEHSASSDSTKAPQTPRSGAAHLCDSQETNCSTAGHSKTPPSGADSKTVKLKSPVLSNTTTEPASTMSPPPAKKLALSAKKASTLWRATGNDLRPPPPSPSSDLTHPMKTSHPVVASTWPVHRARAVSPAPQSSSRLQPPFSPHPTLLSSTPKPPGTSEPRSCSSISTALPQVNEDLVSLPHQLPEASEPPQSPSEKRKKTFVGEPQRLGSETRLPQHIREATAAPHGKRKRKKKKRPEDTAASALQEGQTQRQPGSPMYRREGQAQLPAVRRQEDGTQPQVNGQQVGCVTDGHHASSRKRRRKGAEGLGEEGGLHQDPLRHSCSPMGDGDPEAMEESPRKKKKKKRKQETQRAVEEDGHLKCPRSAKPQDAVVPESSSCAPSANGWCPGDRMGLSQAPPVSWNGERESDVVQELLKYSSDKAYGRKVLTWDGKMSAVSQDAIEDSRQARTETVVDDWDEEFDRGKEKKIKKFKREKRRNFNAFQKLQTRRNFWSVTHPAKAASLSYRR
Procedure, shortened: as §1

[3] = target: T2, USP38 (UniProt Q8NB14)
T2 sequence (whole entry): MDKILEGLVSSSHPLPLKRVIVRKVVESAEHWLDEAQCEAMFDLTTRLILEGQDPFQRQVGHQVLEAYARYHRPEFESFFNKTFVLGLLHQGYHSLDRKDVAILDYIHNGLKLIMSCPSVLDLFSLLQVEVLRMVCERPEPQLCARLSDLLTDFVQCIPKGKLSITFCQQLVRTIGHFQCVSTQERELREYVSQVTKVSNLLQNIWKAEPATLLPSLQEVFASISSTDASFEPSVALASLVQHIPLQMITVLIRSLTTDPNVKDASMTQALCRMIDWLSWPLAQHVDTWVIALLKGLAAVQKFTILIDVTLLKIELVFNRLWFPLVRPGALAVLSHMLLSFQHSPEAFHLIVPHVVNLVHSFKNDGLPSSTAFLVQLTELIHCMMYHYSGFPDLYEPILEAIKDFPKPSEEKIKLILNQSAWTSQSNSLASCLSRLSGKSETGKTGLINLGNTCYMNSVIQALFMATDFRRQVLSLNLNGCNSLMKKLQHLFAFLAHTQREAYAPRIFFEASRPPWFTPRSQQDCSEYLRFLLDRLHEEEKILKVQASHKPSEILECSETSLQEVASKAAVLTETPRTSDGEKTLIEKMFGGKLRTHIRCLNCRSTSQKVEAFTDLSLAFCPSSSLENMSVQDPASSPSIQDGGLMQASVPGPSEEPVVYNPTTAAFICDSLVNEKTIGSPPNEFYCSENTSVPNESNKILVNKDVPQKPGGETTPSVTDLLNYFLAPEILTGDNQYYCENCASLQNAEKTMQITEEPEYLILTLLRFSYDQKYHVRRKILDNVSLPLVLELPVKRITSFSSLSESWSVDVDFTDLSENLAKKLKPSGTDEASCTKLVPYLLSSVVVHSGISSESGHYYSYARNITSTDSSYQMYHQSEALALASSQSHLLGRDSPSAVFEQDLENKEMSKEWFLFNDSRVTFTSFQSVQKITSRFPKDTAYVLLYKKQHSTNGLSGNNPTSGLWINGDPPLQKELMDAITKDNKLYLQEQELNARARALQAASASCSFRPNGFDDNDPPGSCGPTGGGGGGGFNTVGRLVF
Procedure, shortened: as §1

[4] = target: T3, USP39 (UniProt Q53GS9)
T3 sequence (whole entry): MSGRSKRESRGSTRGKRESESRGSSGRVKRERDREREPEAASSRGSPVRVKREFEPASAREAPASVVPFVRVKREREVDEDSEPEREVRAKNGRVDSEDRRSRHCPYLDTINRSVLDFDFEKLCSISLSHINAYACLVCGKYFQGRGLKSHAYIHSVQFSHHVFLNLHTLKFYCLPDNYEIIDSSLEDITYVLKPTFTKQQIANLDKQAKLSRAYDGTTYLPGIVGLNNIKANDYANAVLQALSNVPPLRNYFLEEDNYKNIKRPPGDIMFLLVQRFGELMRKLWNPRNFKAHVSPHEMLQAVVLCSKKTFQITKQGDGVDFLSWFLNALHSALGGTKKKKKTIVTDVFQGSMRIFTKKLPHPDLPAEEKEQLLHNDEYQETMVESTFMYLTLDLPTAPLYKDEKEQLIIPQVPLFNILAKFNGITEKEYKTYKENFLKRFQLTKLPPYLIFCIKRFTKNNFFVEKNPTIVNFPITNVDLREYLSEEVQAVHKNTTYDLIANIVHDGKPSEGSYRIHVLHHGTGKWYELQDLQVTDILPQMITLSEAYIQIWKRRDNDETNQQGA
Procedure, shortened: as §1

[5] = target: T4, USP4 (UniProt Q13107)
T4 sequence (whole entry): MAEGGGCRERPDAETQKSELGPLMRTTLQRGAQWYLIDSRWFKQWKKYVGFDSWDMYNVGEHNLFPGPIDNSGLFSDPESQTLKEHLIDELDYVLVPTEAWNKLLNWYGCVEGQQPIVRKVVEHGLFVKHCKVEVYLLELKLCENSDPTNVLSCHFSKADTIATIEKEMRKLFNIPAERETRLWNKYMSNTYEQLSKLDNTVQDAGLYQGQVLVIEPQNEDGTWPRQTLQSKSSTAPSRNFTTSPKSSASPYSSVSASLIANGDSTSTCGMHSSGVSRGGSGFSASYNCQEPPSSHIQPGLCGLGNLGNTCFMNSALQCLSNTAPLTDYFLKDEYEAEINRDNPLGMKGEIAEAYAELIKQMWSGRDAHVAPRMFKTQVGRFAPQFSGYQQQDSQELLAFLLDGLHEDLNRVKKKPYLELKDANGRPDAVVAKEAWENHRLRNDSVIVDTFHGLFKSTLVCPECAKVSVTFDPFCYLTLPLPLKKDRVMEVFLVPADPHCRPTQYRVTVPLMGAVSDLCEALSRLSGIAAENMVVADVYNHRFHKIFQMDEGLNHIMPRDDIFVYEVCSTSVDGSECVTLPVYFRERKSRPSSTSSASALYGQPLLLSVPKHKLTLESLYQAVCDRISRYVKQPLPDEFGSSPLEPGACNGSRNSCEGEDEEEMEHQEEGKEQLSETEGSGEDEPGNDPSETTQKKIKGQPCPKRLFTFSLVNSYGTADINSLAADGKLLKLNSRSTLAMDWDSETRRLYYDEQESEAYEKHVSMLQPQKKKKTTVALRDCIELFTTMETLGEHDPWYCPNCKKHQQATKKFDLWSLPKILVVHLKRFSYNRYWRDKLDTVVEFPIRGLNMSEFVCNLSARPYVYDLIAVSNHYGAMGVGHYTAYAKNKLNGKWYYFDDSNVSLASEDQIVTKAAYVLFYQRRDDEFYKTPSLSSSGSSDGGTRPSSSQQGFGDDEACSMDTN
Procedure, shortened: as §1

Measured: log2 ratio of Biotin-Ahx-Ub-VS probe labelling

O=C(CCl)N1CCN2C(=O)CCC2C1 (stereo not given)
inactive: [1] -0.0311 | [2] 0.272 | [3] 0.0868 | [4] -0.106 | [5] -0.0639
